Target: RNF167
Test: pooled miR-30 sensor sort-seq; sequence = guide strand
Settings: shRNA
Note: reference of the scale not given here.

Row | Sequence | sensor-assay potency score (higher = more potent)
1 | ATGTGTAGGAATCTGTTTCAGT | -0.804
2 | TTTGGTAAGTCGATTCCGCTGG | 0.435
3 | TCACATTGTGTACTACAGCGGC | -0.461
4 | TTCCGGGTCTGAGTGAGCCAGG | -1.12
5 | TTGGTAAGTCGATTCCGCTGGA | 0.395
6 | TTCCTCACTATTCCACACCATG | -1.35
7 | TACTCGGAGCTTCTCTCCCCAA | -1.19
8 | TTGTGTACTACAGCGGCACCAT | -0.0886
9 | AAGACTGACCCATTGACCGGGG | -0.25
10 | TTCCTCTTGGTCTTCGTCCCCA | -0.474
11 | TACAACGAGCTATCATTACTGC | -0.205

Target: RNF170
Test: as above
Settings: shRNA

Row | Sequence | sensor-assay potency score (higher = more potent)
12 | TACATTAGCTCAGATATCCTAG | 0.22
13 | TAAGATAGAAAAAAGCTCCCAT | 0.565
14 | TTATCATATAGGTACCTGCTGA | -0.705
15 | TTCCAGACAACATAGAATCAAG | -0.928
16 | ATGCAATCTCAGAACATCCTGA | -0.378
17 | TAATATTAGAACTTCAAACATG | -0.991
18 | TATAACTGAATCATCATCCAGT | 0.606
19 | ATTCTCTCCATAATAGATCTGG | -0.226
20 | TTAATCTAAGTAATTCTGGGGA | 0.33
21 | TATATTATCATATAGGTACCTG | -0.52
22 | TAGATCCATAATTCTCTCCATA | -0.793
23 | TAATTAATCTAAGTAATTCTGG | -0.536

Target: RNF19A
Test: as above
Settings: shRNA

Row | Sequence | sensor-assay potency score (higher = more potent)
24 | TTTTGTAATACTTATAACCTAA | -0.606
25 | TAACATAATAGGAACACCGATA | -0.784
26 | TTATATAAGCAGCACATCGTGG | -0.73
27 | TATATTTAGAGATAAAACCTAT | -0.374
28 | TACAGTGGTAGCAAAACTCTGT | 0.121
29 | TTTGTTGTTCTAACAACTGTGC | -0.162
30 | TCTGCTTGTACTTCCAACCTGT | 0.605
31 | ATTTCTTTCATACACAACCAAC | -1.69
32 | TTGTCGAGCAGCATCACAGGTC | 0.0826
33 | TTTGTGCTTTGAAACATCCTTG | 0.0546
34 | TTGGGTTGTGTCTTGCTTCTGC | 0.712
35 | TACATCTGCTTGTACTTCCAAC | -0.763

Target: RNF219
Test: as above
Settings: shRNA

Row | Sequence | sensor-assay potency score (higher = more potent)
36 | TAGCTTATCCACATCATCTTTC | -0.402
37 | TTGATATAGGTCTTTGTTCTTA | -0.397
38 | TCTGTTATCAACTTCAGCCTTC | 0.456
39 | TTGATCTGTGACTCCAAGCTGA | 0.034
40 | ATACTTATCACTTCGTTCCAGG | -0.456

Source: the OligoGym collection
